A selection: hits, their analogues and other compounds. The true share with any hit is near 2.3%.
ATXN2 expr inh = reduces ATXN2 reporter expression in HEK-293 cells | HEK-293 ATXN2-luciferase reporter, luminescence, 24 h | Potency, µM (series often up to 57 µM), inactives show at the top dose activity change, negative = inhibition, usual class: inhibitors | 360,000 compounds, 0.72% hits | AID 1745845; further: on the % scale 0 is the no-effect control and ±100 the full control effect; nearly all actives have a fitted effect of over 55% in size
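qHTS (up to 57 uM final) was run with 24 h compound exposure of reporter cells at 37 °C. Each well was multiplexed: SteadyGlo luminescence measured ATXN2-luciferase expression after a fluorogenic Gly-Phe-AFC viability readout (25 uM final).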
HepG2 viability = HepG2 cytotoxicity, counter-screen for TGF-b inhibitors; 410,000 compounds, 0.76% hits; HepG2 CAGA-GFP viability, ATP luminescence, 18 h; Potency, µM (top dose mostly 46.1 µM), without a hit: at the highest dose activity change, negative = cytotoxicity, usual class: cytotoxic
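HepG2 CAGA-GFP cells (1000/well, DMEM with 1% FBS) received compound, then TGF-beta at 500 pg/mL final, and were incubated 18 hours at 37 degrees C. Viability was read by CellTiter-Glo luminescence. Media-only wells were set as complete cell-killing and DMSO as no toxicity.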
TGFb SMAD3 inh = TGF-b pathway inhibition | 410,000 compounds, 1.2% hits | Potency, µM (doses to about 46.1 µM), without a hit: at the highest dose activity, negative = inhibition, most hits filed as inhibitors | HepG2 CAGA-GFP TGF-b/SMAD3 reporter, GFP fluorescence, 18 h; TGF-beta stimulated, 500 pg/mL final; further: on the % scale 0 is the no-effect control and ±100 the full control effect; nearly all actives have a fitted effect of over 65% in size
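HEPG2 CAGA-GFP cells (1000/well, DMEM with 1% FBS) were pre-incubated 2 h at 37 degrees C, given compound by pin tool, then stimulated with TGF-beta at 500 pg/mL final for 18 h before per-cell GFP fluorescence imaging.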
S2 tox = viability counter-screen for ATXN expression inhibitors; S2 cells (HEK-293 line with an ATXN2-luciferase reporter) viability, CellTiter-Fluor protease fluorescence, 24 h; Potency, µM (doses to about 56.7 µM), usual class: cytotoxic; 400,000 compounds, 0.49% hits; AID 651635; further: nearly all actives have a fitted effect of over 40% in size
The depositor's hits bear a star; i = inactive; ? = inconclusive; nt = not tested or not shown; ! = a repeat was not active. The call rests on the fitted dose curve; in most records, active means well fitted curve in the direction sought with a large enough effect; inconclusive means small, poorly fitted or top-dose-only effect, or another doubt; inactive means no such curve, though single readings can be large; an effect the other way counts as inactive or inconclusive. Potency means the concentration at half of the fitted maximal effect.

SMILES | ATXN2 expr inh | HepG2 viability | TGFb SMAD3 inh | S2 tox
O=C(C[n+]1cccc(Cl)c1)c1ccc(F)cc1 | nt | -7% | -7% | nt
Cc1cccc(Cn2cnc3c(cnn3C(C)(C)C)c2=O)c1 | nt | -66% | ? | nt
Cc1cccc(OCC(O)Cn2c(=N)n(CCN3CCCCC3)c3ccccc32)c1 (stereo not drawn) | ? | 11µM*! | ? | nt
Cc1noc(-c2ccc(CSCCC(=O)O)cc2)c1NC(=O)OC(C)c1ccccc1Cl (stereo not drawn) | 11% | nt | nt | nt
NS(=O)(=O)c1ccc(CCNCc2cc(Cl)ccc2OCc2ccccc2)cc1 | -35% | -69% | 11µM* | i
Cc1ccc2[nH]c(O)c(N=Nc3nc4ccccc4s3)c2c1 | ? | -12% | -16% | 13µM*
COCC(=O)Nc1ccc(Br)c(C)c1 | 3% | -3% | 2% | i
O=S(=O)(C/C(=C/CO)S(=O)(=O)c1ccccc1)c1ccccc1 | ? | 16µM* | ? | 20µM*
O=C(c1cc2c(s1)CCCC2)N1CCN(S(=O)(=O)c2ccccc2)CC1 | 4% | 10µM* | 0% | i
Clc1nccnc1N/N=C/c1ccc(Br)cc1 | 57% | 13µM* | -25% | i
O=C(O)c1cccc(C(=O)Nc2cccc(NC(=O)C3CCCO3)c2)c1 (stereo not drawn) | ? | 0% | 9% | i
c1cc(SC2CCCCC2)cc(-c2nc3cnccn3c2NC2CCCCC2)c1 | ? | 16µM* | -17% | nt
COc1ccc(C)cc1NS(=O)(=O)c1ccc2c3c(cccc13)C(=O)N2 | 28µM* | -61% | ? | ?
Cc1[nH]n(-c2ccc([N+](=O)[O-])cc2)c(=O)c1C=NCCN1CCN(C(=O)c2cccc(F)c2)CC1 | 6% | 7.9µM* | 11% | i
O=C(NC(=S)Nc1ccccc1Br)c1ccc2c(c1)OCO2 | 25% | -38% | 0% | i
O=c1[nH]c(=O)n([C@H]2C[C@@H](O)[C@@H](CO)O2)cc1C=CBr | 7% | nt | nt | nt
COc1ccc(-c2sc3ccc(N4CCOCC4)cc3c2C#CCO)cc1 | 28µM* | -47% | ? | ?
O=C(CSc1ncccn1)NCC1Cc2cccc(-c3ncccn3)c2O1 (stereo not drawn) | nt | nt | nt | i
Nc1c(Br)cc(/C=C2\C=Cc3ccccc32)cc1Br | nt | -36% | -28% | nt
CCOc1ccccc1C(=O)Nc1cc2c(cc1N1CCCC1)n(CC)c(=O)n2CC | nt | -58% | ? | 14µM*
C(=NNc1ccc2ccccc2n1)c1ccccn1 | -78% | -37% | ? | 2µM*
COc1ccc(C[C@H]2CN3C(=NC[C@H]3Cc3ccccc3)N2CCNC(=O)c2ccc(C)c(Br)c2)cc1 | ? | -116% | ? | 28µM*
Cc1cc(=O)c(C(=O)NCCCc2ccncc2)c2n1-c1ccccc1SC(c1cccs1)C2 (stereo not drawn) | nt | nt | nt | i
Cn1cc(-c2[nH]c3cc(NC(=O)[C@H](N)C4CCCCC4)cc4c3c2C=NNC4=O)cn1 | 1.1µM* | nt | nt | nt
CCCCN(C)CC(O)Cn1cc(/C=C/C(=O)c2ccc(Br)cc2)c2ccccc21 (stereo not drawn) | -9% | -97% | ? | nt
SMILES | ATXN2 expr inh | HepG2 viability | TGFb SMAD3 inh | S2 tox
COc1ccc(C(=O)c2[nH]c(N)c(C(=O)NCCc3c[nH]c4ccccc34)c2-c2ccc(Br)cc2)cc1 | -6% | nt | nt | i
CN(C)c1ccc(/C=C/c2ccnc3ccccc23)c(F)c1 | nt | -51% | ? | nt
COc1cccc(/C=N/Nc2ncnc3scc(-c4ccccc4)c23)c1O | 1.1µM* | -3% | ? | i
CCOC(=O)[C@H](CCc1ccccc1)N[C@@H](C)C(=O)N1Cc2cc(OC)c(OC)cc2C[C@H]1C(=O)O | 11% | nt | nt | i
CCc1cccc2sc(N3CCN(C(=O)c4ccc([N+](=O)[O-])o4)CC3)nc12 | ? | -96% | 18µM* | nt
CCC(/C=C1\Sc2ccc(OC)cc2N1CC)=C\c1sc2ccc(OC)cc2[n+]1CCCS(=O)(=O)[O-] | ? | -4% | -15% | 22µM*
COc1ccc(S(=O)(=O)Nc2cccc3cccnc23)cc1 | nt | -33% | 7.1µM* | nt
NS(=O)(=O)c1ccc(N/N=C/c2cn(-c3ccccc3)nc2-c2cccs2)cc1 | 1% | 11µM* | 10µM* | i
COCCCN(C(=S)Nc1cc(Cl)cc(Cl)c1)C(C)c1ccncc1 (stereo not drawn) | -32% | 4% | ? | i
O=C(Nc1ccccc1)Nc1cc(Cl)cc(Cl)c1 | ? | -82% | 16µM* | ?
CC(C)(O)C#Cc1ccc(CN2CCc3nnc(CCNC(=O)c4ccco4)n3CC2)cc1 | nt | nt | nt | i
CC(C)NC(=S)N=Nc1c(O)[nH]c2ccc(C(C)C)cc12 | nt | -14% | ? | 3.5µM*
CN(CCO)C(=O)c1cn(C2CCN(Cc3ccc4ccccc4c3)CC2)nn1 | nt | nt | nt | i
N=c1n(CC(=O)c2ccc([N+](=O)[O-])cc2)c2ccccc2n1Cc1ccccc1 | ? | -27% | -1% | ?
CC1=CC2C(C(O)CC3(C)C2CC(C)C32OCOC23COCO3)C2(C)C/C(=C\O)C(=O)C=C12 (stereo not drawn) | ? | 11µM* | 5.6µM* | nt
COC(=O)C1CCN(Cc2ccc3c(c2)CN(C(=O)c2cc(C)nc(C)n2)CCO3)CC1 | nt | nt | nt | i
Cc1cc(Sc2nnc(/N=C/N(C)C)s2)c2ccccc2n1 | nt | 11µM* | 8.9µM* | ?
COc1nccnc1NS(=O)(=O)c1ccc(N=Cc2c(C)[nH]n(-c3ccc(C)c(C)c3)c2=O)cc1 | 12% | 10µM* | ? | i
COCc1ccc(CN2CCOc3ccc(C4=Cc5ccccc5C4)cc3C2)o1 | nt | nt | nt | i
CCCOc1ccc2c(c1)C(=NN=C(N)N)c1cc(OCCC)ccc1-2 | 20µM* | -104% | ? | 25µM*
COc1ccc2ccccc2c1CN1CCc2nnc(C(NS(C)(=O)=O)C(C)C)n2CC1 (stereo not drawn) | nt | nt | nt | i
O=C(CCl)N1N=C(c2cccs2)CC1c1ccco1 (stereo not drawn) | 4.2µM* | -89% | 11µM* | nt
Cc1sc2ccccc2[n+]1CC(=O)c1ccc(F)cc1 | nt | 33% | 1% | nt
O=C(C(Br)=Cc1ccccc1)c1ccccc1 | 20µM* | -96% | 10µM* | ?
Cc1cc(C(C)(C)C)oc1C(=O)N(CC(=O)NC1CCCC1)Cc1ccccc1 | -11% | 3% | 0% | i
CNC(=O)c1ccccc1Sc1ccc2c(C=Cc3ccccn3)n[nH]c2c1 | 9% | nt | nt | nt
Cc1c(CN2CCC(CO)(Cc3cccc(C(F)(F)F)c3)CC2)c2ccccc2n1C | 35µM* | 25µM* | ? | nt

From PubChem
